Screening data deposited in PubChem BioAssay by National Center for Advancing Translational Sciences (NCATS).
IP6K1 inh – blocks human inositol hexakisphosphate kinase 1 | Q92551 | IP6K1 kinase, ADP-Glo luminescence, 2 h; active compounds read low | activity change, % (series mostly up to about 58 µM) | actives 0.81% (n = 140,000) | AID 1645851; in the data active = activity change below about -25%; also: % is scaled to controls: 0 for no effect and ±100 for the full control effect
Target sequence (Q92551 whole entry, looked up): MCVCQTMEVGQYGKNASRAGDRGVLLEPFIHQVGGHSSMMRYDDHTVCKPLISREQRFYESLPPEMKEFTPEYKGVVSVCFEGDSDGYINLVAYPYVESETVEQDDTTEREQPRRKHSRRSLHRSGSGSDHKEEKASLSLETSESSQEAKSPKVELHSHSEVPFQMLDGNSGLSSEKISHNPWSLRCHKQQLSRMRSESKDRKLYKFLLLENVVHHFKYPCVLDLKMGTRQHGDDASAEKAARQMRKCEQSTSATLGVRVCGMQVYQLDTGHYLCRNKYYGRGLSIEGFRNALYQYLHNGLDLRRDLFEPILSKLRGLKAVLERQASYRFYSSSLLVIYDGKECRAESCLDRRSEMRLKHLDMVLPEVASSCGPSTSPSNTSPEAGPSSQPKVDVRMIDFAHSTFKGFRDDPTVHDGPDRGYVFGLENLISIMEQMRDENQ
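ADP-Glo luminescence measures ADP made by human IP6K1 during a 2 h RT reaction with ATP/IP6 (mix at 1.3 mM/130 uM); top library doses 57.5 and 19.1 uM final.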
SNCA viab count – cell viability loss counter-screen | HEK-293-SNCA-luc viability, GF-AFC fluorescence, 24 h | actives 0.12% (n = 150,000) | Potency, µM (doses to about 57.1 µM), for the others: at the highest dose activity change, negative = cytotoxicity, usual class: cytotoxic | AID 1671193;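 also: potency is read from the fitted curve at half-maximal effect; 0% = DMSO-treated cells and -100% = medium-only wells without cells; nearly all actives have a fitted effect of over 30% in size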
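HEK-293-SNCA-luc cells (1500/well) plated 24 h, then exposed 24 h to a dilution series; GF-AFC added 30 min at 37C, fluorescence 405/540 nm; normalised to medium-only and DMSO wells, Hill fit.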
SNCA expr inhib – SNCA gene expression inhibition. AID 1671194. actives 0.17% (n = 140,000). Potency, µM (top dose mostly 57.2 µM), without a hit: top-dose activity change, negative = inhibition, usual class: inhibitors. HEK-293 SNCA-luciferase knock-in, luminescence, 24 h;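 also: potency is read from the fitted curve at half-maximal effect; plate controls were DMSO cells for no effect and cell-free wells for full effect; nearly all actives have a fitted effect of over 45% in size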
KDM5B inhibitor – blocks human KDM5B histone demethylase activity | Q9UGL1 | KDM5B demethylase, FDH-coupled NADH fluorescence (FDH is formaldehyde dehydrogenase) | Potency, µM (top dose mostly 57.7 µM), actives largely listed as inhibitors | actives 2.6% (n = 220,000); also: potency is read from the fitted curve at half-maximal effect; 0% is about no effect; nearly all actives have a fitted effect of over 70% in size
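Compound dilutions met 200 nM (final) KDM5BΔAP for 10 min at room temperature before substrate addition. The substrate mix held 12.5 µM H3K4me3 with cofactors 25 µM α-ketoglutarate and 50 µM Fe²⁺. NADH signal gain over 30 min defined activity.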
An asterisk follows results filed as active; [ ] = remark or other dose. Hits are enriched below; roughly 2.8% of the tested compounds scored in any of these assays. Unless noted, calls follow the shape of the dose curve; as a rule, active = well fitted curve in the direction sought with a large enough effect; inconclusive = small, poorly fitted or top-dose-only effect, or another doubt; inactive = no such curve, though single readings can be large; an effect the other way counts as inactive or inconclusive.

Screening COCc1ccc2c(c1)c(OC(C)(C)C(=O)NCCN1CCOCC1)nn2CCC(C)C returned IP6K1 inh -1, SNCA viab count 2%, SNCA expr inhib 26% and KDM5B inhibitor 25µM*.
For Cc1ccc(C(=O)C(C#N)C(=O)NCc2ccccc2)cc1C (stereo not drawn) the results were KDM5B inhibitor inactive.
Screening CCC(C)NC(=O)c1cc(-c2ccc3c(c2)OCO3)nc2ccccc12 (stereo not drawn) returned KDM5B inhibitor inactive.
`COCCNC(=O)c1cc(-c2ccc(OC)cc2)nc2c1c(C)nn2-c1ccccc1` gave IP6K1 inh -4, SNCA viab count 5%, SNCA expr inhib 271% and KDM5B inhibitor inconclusive.
`CCc1noc(-c2cccn3c(CNC(=O)c4cccc(F)c4)nnc23)n1` gave IP6K1 inh 40, SNCA viab count 2%, SNCA expr inhib 4% and KDM5B inhibitor 22µM*.
O=C(NCCc1ccccc1)c1cc2n(n1)CC(c1ccc3c(c1)OCO3)OC2 (stereo not drawn) was read as IP6K1 inh 8, SNCA viab count -6%, SNCA expr inhib -4% and KDM5B inhibitor inconclusive.
O=[S+]1([O-])NC2(CCN(CC3CCCCC3)CC2)COc2ccccc21 was read as IP6K1 inh -6, SNCA viab count -2%, SNCA expr inhib 5% and KDM5B inhibitor 71µM*.
COc1ccc(-c2ccc3nnc(CNC(=O)c4ccc(F)c(Cl)c4)n3n2)cc1 was read as IP6K1 inh -1, SNCA viab count 13%, SNCA expr inhib -3% and KDM5B inhibitor 28µM*.
`CCCn1c(C)cnc1CC1CCCN(S(=O)(=O)c2cccs2)C1` (stereo not drawn) gave IP6K1 inh 2, SNCA viab count -2%, SNCA expr inhib -1% and KDM5B inhibitor inactive.
CC[C@@H]1[C@H](NC(=O)c2cccc(N3CCS(=O)(=O)CC3)c2)[C@@H]2CCO[C@H]12 was read as IP6K1 inh -10, SNCA viab count -4%, SNCA expr inhib -6% and KDM5B inhibitor 22µM*.
Screening Cc1cc(C)cc(NC(=O)c2cc(-c3ccc[nH]3)n[nH]2)c1 returned IP6K1 inh 22, SNCA viab count -13%, SNCA expr inhib 189% and KDM5B inhibitor inactive.
Cc1ccc(C(=O)NCc2nnc3ccc(-c4ccccc4)nn23)s1 was read as IP6K1 inh 15, SNCA viab count -6%, SNCA expr inhib -1% and KDM5B inhibitor inconclusive.
`CCOc1ccc(-c2nc(C3CC(=O)N(c4ccc(Cl)cc4)C3)no2)cc1` (stereo not drawn) gave IP6K1 inh -4, SNCA viab count -8%, SNCA expr inhib 13% and KDM5B inhibitor 32µM*.
`CCn1c(C)ccc(C(=O)N[C@@H]2COCC[C@H]2Oc2ccccn2)c1=O` gave IP6K1 inh -2, SNCA viab count 0%, SNCA expr inhib 3% and KDM5B inhibitor 28µM*.
Screening CCCCNc1ncc(C(=O)O)c(C)n1 returned IP6K1 inh 1, SNCA viab count -3%, SNCA expr inhib 5% and KDM5B inhibitor 14µM*.
Cc1noc(C)c1-c1cc2cc(CN(C)C)oc2c(NCCc2ccccc2)n1 was read as IP6K1 inh -16, SNCA viab count -19%[87.6 µM], SNCA expr inhib 0%[87.6 µM] and KDM5B inhibitor inactive.
For COc1ccc(-c2noc(-c3nc(Cc4cccc(F)c4)no3)n2)cc1OC the results were IP6K1 inh 13, SNCA viab count 4%, SNCA expr inhib 11% and KDM5B inhibitor 25µM*.
COCCN[C@@H]1C[C@@H]2c3[nH]c4ccccc4c3C[C@@H](C(=O)OC)N2[C@H](c2cccc(OC)c2)C1 was read as IP6K1 inh -8, SNCA viab count 2%, SNCA expr inhib -12% and KDM5B inhibitor 5.6µM*.
For O=S(=O)(NCc1ccc(Cn2cncn2)cc1)c1ccccc1F the results were KDM5B inhibitor inactive.
CCCCCCCCCCCCSCC(=O)O was read as KDM5B inhibitor inactive.
COc1ccc(OC)c(-c2cc(-c3ccccc3)nc3c(C)noc23)c1 was read as IP6K1 inh 12, SNCA viab count 4%[87.6 µM], SNCA expr inhib -15%[87.6 µM] and KDM5B inhibitor 35µM*.
CN1C(=O)CO[C@H]2CN(c3ccc(C#N)cn3)C[C@H]21 was read as IP6K1 inh 4, SNCA viab count 1%[87.6 µM], SNCA expr inhib inconclusive and KDM5B inhibitor 35µM*.
Screening Cn1ncc2c(C(=O)N3CCC(C#N)CC3)cc(-c3cccc(F)c3)nc21 returned IP6K1 inh 13.
CC1(COc2ccccc2)COc2ccc(C(=O)NCc3ccco3)cc2N1 (stereo not drawn) was read as IP6K1 inh -3, SNCA viab count -8%[87.6 µM], SNCA expr inhib -7%[87.6 µM] and KDM5B inhibitor inconclusive.
CCOCC1(C)COc2ccc(C(=O)N(C)Cc3ccccc3)cc2N1 (stereo not drawn) was read as IP6K1 inh 11, SNCA viab count inconclusive, SNCA expr inhib inconclusive and KDM5B inhibitor inactive.
For Cc1c(Cl)cccc1-n1ncc(C(=O)N2CCc3ccccc3C2)c1C1CCN(C(=O)OC(C)(C)C)CC1 the results were IP6K1 inh -15, SNCA viab count 4%, SNCA expr inhib 22µM* and KDM5B inhibitor inactive.
`Cc1n[nH]c(C)c1C(NC(=O)c1c(C)c2cccc(C)c2n1C)C(=O)O` (stereo not drawn) gave IP6K1 inh -6, SNCA viab count 4%, SNCA expr inhib -3% and KDM5B inhibitor inactive.
Cc1cc(NC(=O)c2cc3n(n2)CC(c2ccc(Cl)cc2)OC3)ccc1F (stereo not drawn) was read as IP6K1 inh 21, SNCA viab count 6%, SNCA expr inhib 23% and KDM5B inhibitor inconclusive.
Screening COc1cc2nc(Nc3ccc(C)c(C)c3)nc(N)c2cc1OC returned IP6K1 inh 3, SNCA viab count inconclusive, SNCA expr inhib inconclusive and KDM5B inhibitor inconclusive.
`O=[S+]([O-])(NC1CCCN(c2ccc3nnc(C4CC4)n3n2)C1)c1ccccc1` (stereo not drawn) gave IP6K1 inh 5.
`CC(=O)c1c(C)nn(C(C)CC(=O)N2CCc3c(nc(N)[nH]c3=O)C2)c1C` (stereo not drawn) gave IP6K1 inh 2, SNCA viab count 3%, SNCA expr inhib -4% and KDM5B inhibitor inactive.
Screening CCOCC(=O)N1CCc2nc3cc(-c4ccc(OC)cc4)[nH]n3c(=O)c2C1 returned IP6K1 inh 0, SNCA viab count 9%, SNCA expr inhib inconclusive and KDM5B inhibitor 25µM*.
For COc1ccc2c(c1)c(CN1CCc3nn(C)c(=O)n3CC1)cn2C the results were IP6K1 inh -11, SNCA viab count inconclusive, SNCA expr inhib inconclusive and KDM5B inhibitor 32µM*.
CC(Sc1cc(C(=O)NC2CC2)c2ccccc2n1)C(=O)N1CCOCC1 (stereo not drawn) was read as KDM5B inhibitor inactive.
`CCNc1ncnc2sc3c(c12)CCN(C(=O)COC)C3` gave IP6K1 inh -11, SNCA viab count 17%, SNCA expr inhib 2% and KDM5B inhibitor 35µM*.
For CCOc1ccc(-c2nc(C3CC(=O)N(c4ccc(F)c(Cl)c4)C3)no2)cc1OCC (stereo not drawn) the results were IP6K1 inh -9, SNCA viab count -5%, SNCA expr inhib -16% and KDM5B inhibitor 32µM*.
